# RGS4 inhibitor – blocks human RGS4-accelerated GTP hydrolysis; Transcreener GDP fluorescence polarization, RGS4-accelerated GTP hydrolysis; Potency, µM (doses to about 114 µM), inactives show at the top dose activity change, negative = inhibition, usual class: inhibitors; 390,000 compounds, 0.039% hits; P49798; note: % is set by controls: 0 for no effect and ±100 for the full control effect; nearly all actives have a fitted effect of over 75% in size
# Target sequence (P49798 whole entry, looked up): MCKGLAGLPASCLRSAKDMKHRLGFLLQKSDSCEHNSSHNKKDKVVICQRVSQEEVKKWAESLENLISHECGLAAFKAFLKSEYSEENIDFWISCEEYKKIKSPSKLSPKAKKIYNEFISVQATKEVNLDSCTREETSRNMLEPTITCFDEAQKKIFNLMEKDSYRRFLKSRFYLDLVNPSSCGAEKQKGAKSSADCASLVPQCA
#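 MLSMR compounds (23 nl, pin-transferred) preincubated 10 min at room temperature with a 500nM (2x) first reagent, then RGS4 at 900nM (2x) plus Transcreener GDP mix added; fluorescence polarization (620/688 nm) read before and after 90 min at 30 °C.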
# SW480 rerep – DNA re-replication induction in SW480 cells. 340,000 compounds, 1.8% hits. SW480 DNA re-replication, Hoechst DNA content imaging, 48 h. Potency, µM (titrated, usually from 46.1 µM), without a hit: top-dose re-replication activation, actives largely listed as activators; note: % of control where 0% means no effect; nearly all actives have a fitted effect of over 55% in size
#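 Quantitative HTS format with DMSO vehicle controls; 48 hr drug incubation at 37 C, then 40 min Hoechst staining and scanning imager measurement at 405 nm excitation.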
# KB-3-1 cytotox – KB-3-1 parental cell cytotoxicity | KB-3-1 viability, CellTiter-Glo ATP luminescence, 72 h | Potency, µM (titrated, usually from 46.1 µM), most hits filed as cytotoxic | 400,000 compounds, 1.4% hits; note: % is set by controls: 0 for no effect and ±100 for the full control effect; nearly all actives have a fitted effect of over 60% in size
#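 72 h, 37 °C compound treatment of KB-3-1 parental cells; CellTiter-Glo added, 10 min, luminescence read. Data corrected against DMSO-only plates and normalized before curve fitting.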
# MCF10A rerep – inducers of DNA re-replication in MCF 10A breast cells | MCF 10A DNA re-replication, Hoechst nuclear intensity, 48 h | Potency, µM (doses to about 46.1 µM), without a hit: at the top dose activity, positive = re-replication, usual class: activators | 350,000 compounds, 2.9% hits | AID 624296; note: % of control where 0% means no effect; nearly all actives have a fitted effect of over 50% in size
# TSG101-PTAP inh – blocks PTAP/TSG101 interaction to inhibit HIV-1 budding; Fluorescence polarization, FITC-PTAP peptide / Tsg101 binding; Potency, µM (highest dose often 115 µM), without a hit: at the highest dose activity change, negative = inhibition, actives largely listed as inhibitors; 340,000 tested, under 10 active; AID 493005; active = well fitted inhibition curve with a large enough effect in the main read-out, with a control signal flat, not every such curve was filed as active; inconclusive = small, poorly fitted or top-dose-only effect, or effect the other way, or a change in a side signal; inactive = no such curve, though single readings can be large or run the other way; note: % of control where 0% means no effect
# Target sequence (Q99816 whole entry, looked up): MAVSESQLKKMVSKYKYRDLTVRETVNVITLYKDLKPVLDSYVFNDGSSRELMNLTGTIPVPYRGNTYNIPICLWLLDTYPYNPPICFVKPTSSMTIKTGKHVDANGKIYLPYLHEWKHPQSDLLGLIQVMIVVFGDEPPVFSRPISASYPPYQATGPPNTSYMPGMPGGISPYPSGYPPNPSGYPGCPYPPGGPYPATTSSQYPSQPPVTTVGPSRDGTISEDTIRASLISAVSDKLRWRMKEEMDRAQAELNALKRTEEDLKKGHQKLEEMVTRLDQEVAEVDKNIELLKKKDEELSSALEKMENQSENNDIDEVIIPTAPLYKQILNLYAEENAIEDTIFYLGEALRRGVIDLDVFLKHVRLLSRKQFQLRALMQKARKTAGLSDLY
#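 Fluorescence anisotropy tracks displacement of a FITC-tagged PTAP peptide (50 nM) from the Tsg101 binding domain (10 uM), following a 20 min room-temperature incubation at pH 7.5.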
# KB-V1 MDR tox – KB-V1 MDR subline cytotoxicity. 400,000 compounds, 3.4% hits. Potency, µM (top dose mostly 46.1 µM), most hits filed as cytotoxic. AID 1347076. KB-V1 MDR cells viability, CellTiter-Glo, 72 h; note: % is set by controls: 0 for no effect and ±100 for the full control effect; nearly all actives have a fitted effect of over 60% in size
#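 Cytotoxicity via CellTiter-Glo luminescence after 72 h compound exposure at 37 degrees C. Cells: drug-selected KB-V1 line, DMEM phenol-red free plus 10% FBS. Compounds tested at multiple concentrations; normalized data fitted to concentration-effect curves.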
# * = called active by the depositor; i = inactive; ? = inconclusive; . = no result shown; [ ] = remark or other dose. Most compounds without a hit are left out; they make up all but 6.6% or so of the library. Unless noted, calls come from the whole dose curve; as a rule, active = well fitted curve in the direction sought with a large enough effect; inconclusive = small, poorly fitted or top-dose-only effect, or another doubt; inactive = no such curve, though single readings can be large; an effect the other way counts as inactive or inconclusive. Potency is the fitted concentration of half-maximal effect.
SMILES,RGS4 inhibitor,SW480 rerep,KB-3-1 cytotox,MCF10A rerep,TSG101-PTAP inh,KB-V1 MDR tox
Cn1c(SCC(=O)c2ccc3c(c2)Cc2ccccc2-3)nnc1-c1cccc(N)c1,-13%,2%,i,18%,-2%,16µM*
COCCN(CC(=O)Nc1cccc(C)c1C)C(=O)C1(c2ccccc2)CC1,16%,0%,i,-1%,-2%,18µM*
O=C(NNC(=S)NC1CCCCC1)c1cccs1,2%,16%,i,-1%,-2%,23µM*
Cc1ccc(NC(=O)Cn2c(O)c(N=NC(=O)c3cc4ccccc4cc3O)c3ccccc32)cc1,1%,?,?,?,-3%,?
O=C(Nc1ccccc1N1CCCCC1)c1ccc(-c2cccc(Cl)c2)o1,3%,1%,i,16µM*,0%,i
COc1ccc(S(=O)(=O)N(C(=O)c2ccncc2)c2ccc3oc4c(c3c2)CCCC4)cc1,-31%,?,?,3.3µM*,1%,?
COc1ccc2c(c1OC)C(Cc1ccccc1)N1CCc3cc4c(cc3C1C2)OCO4 (centres undefined),i,.,.,.,.,.
COc1cccc(/C=N/n2c(N)c(S(=O)(=O)c3cccs3)c3nc4ccccc4nc32)c1OC,17%,12µM*,?,3.7µM*,-15%,?
O=C(N/N=C/c1ccccn1)c1ccc(N/N=C/c2ccccn2)cc1,-12%,-5%,i,5%,-5%,i
Cc1ccc(C(=O)Nc2ccccc2C(=O)OCc2cc(=O)n3nc(C4CC4)sc3n2)cc1,9%,.,i,.,.,?
COc1ccccc1N1CCN(Cc2cc(COC(C)C)c3cccnc3c2O)CC1,-9%,.,.,.,.,.
CCCOCc1ccc(O)c2ncccc12,20%,5.8µM*,?,18%,-8%,?
CC(=O)N/C(=C\c1ccccc1)C(=O)OCC(=O)N(C)C1CCCCC1,10%,?,i,-86%,-1%,16µM*
O=S(=O)(NCc1ccccc1)c1ccc(Cl)cc1,-21%[56.9 µM],-1%,i,5%,-2%,i
O=C(Nc1ccc(Cl)cc1)N(CCCN1CCOCC1)Cc1cccs1,22%,0%,i,5%,-1%,i
CC(C)(C)c1cc(CCC(=O)NN)cc(C(C)(C)C)c1O,4%,2%,i,0%,0%,i
Cc1ccc(SCC(=O)N2CCc3ccccc32)cc1,-8%,-1%,i,11%,-1%,i
CCCCCCCCCCCCCCCCCCOC[C@H](COP(=O)([O-])OCC[N+](C)(C)C)OC(C)=O,i,.,.,.,.,.
O=C1ON=C(c2ccc(Cl)cc2)/C1=C/c1ccc(O)cc1,?,4%,i,?,-6%,21µM*
COc1ccc(CNC(=O)CCCn2nc(C)c([N+](=O)[O-])c2C)cc1OC,10%,-5%,i,-1%,0%,?
COc1ccc(N2CCN(C(=O)CSc3nc(C)cs3)CC2)cc1,-5%,18µM*,i,0%,3%,i
O=C(O)c1ccccc1OC(C(=O)Nc1cc(Cl)cc(Cl)c1)c1ccccc1 (centres undefined),0%,?,i,21µM*,-9%,?
CCc1sc(Nc2ccc(C)cc2Br)nc1-c1cc2cccc(OC)c2oc1=O,-6%,.,i,.,.,i
C=CCC(Nc1ccccc1)C12C=CC(O1)C(C(=O)OC)=C2C(=O)OC (centres undefined),?,?,18µM*,13µM*,-6%,?
Cn1cccc1Cc1nnc(SCC(=O)N2CCN(c3ccccc3)CC2)n1-c1ccc(F)cc1,6%,-6%,i,14%,0%,12µM*
SMILES,RGS4 inhibitor,SW480 rerep,KB-3-1 cytotox,MCF10A rerep,TSG101-PTAP inh,KB-V1 MDR tox
Cc1cc(Br)c(OCC(=O)NN)c2c1CCC2,6%,31%,i,15µM*,-2%,?
O=C(c1ccco1)N(Cc1cc2ccccc2[nH]c1=O)C1CCCCC1,14%,0%,i,-3%,-4%,i
CCN1C=C(Cc2cccs2)C2=C(C1)C(c1cccs1)C(C#N)=C(N)O2 (centres undefined),-11%,25%,?,21µM*,-2%,i
O=C(Nc1nc2c(Br)cc(Br)cc2c(=O)s1)C1CCC1,?,-4%,i,5.2µM*,0%,i
CC(=O)c1cccc(NC(=O)c2cc(-c3ccc(Cl)s3)nc3ccccc23)c1,-7%,.,i,.,.,i
CCCCCCN1C=CC(=C2C(=O)c3ccccc3C2=O)C=C1,7%,-10%,?,1%,8%,i
O=C(NC1CCCCC1)C(c1ccncc1)N(Cc1ccc(F)cc1)C(=O)c1ccccn1 (centres undefined),-11%,-3%,i,14%,-2%,?
O=C(O)CCc1ccc(-c2ccc(Cl)cc2)o1,?,?,i,21µM*,-6%,i
O=C(Nc1cc(Cl)cc(Cl)c1)c1ccc(Cn2c(=O)[nH]c3ccsc3c2=O)cc1,-31%,8%,16µM*,23µM*,0%,i
CCOC(=O)c1cccc(NC(=O)CC(c2ccc(F)cc2)N2Cc3ccccc3C2=O)c1 (centres undefined),-1%,.,.,.,.,.
Clc1cccc(-c2ccc(-c3nc4ccccn4c3NCc3ccccc3)cc2)c1,7%,?,i,16µM*,-6%,i
COC(=O)c1c(NC(=O)CS(=O)(=O)c2ccc(C)cc2)sc2c1CCCCC2,6%,.,.,.,.,.
[N-]=[N+]=Nc1ccc(C(=O)CSC[C@H](NC(=O)CC[C@H](N)C(=O)O)C(=O)NCC(=O)O)cc1,3.4µM*,.,.,.,.,.
Cc1cccc2sc(N(CCCN(C)C)C(=O)c3ccc(S(=O)(=O)N4CCc5ccccc5C4)cc3)nc12,-8%,?,?,?,0%,i
Cc1ccc(CCNC(=O)CCSCc2ccccc2F)cc1,8%,.,.,.,.,.
CCCCNC(=O)N1CCc2ccccc2C1,?,23µM*,i,2%,1%,i
COc1cc(CNCCc2ccccc2)cc(Cl)c1OCc1ccccc1,9%,?,?,23µM*,-8%,18µM*
C#CCN(C)CC/C=C1\c2ccccc2CSc2ccccc21,2%[11.4 µM],16µM*,i,?,0%,i
COc1ccc(OC)c(/C=C/c2c([N+](=O)[O-])c(=O)n(C)c(=O)n2C)c1,-34%,17%,21µM*,-7%,-1%,i
O=C(Cn1nc(Cc2cccnc2)c2ccccc2c1=O)Nc1ccc(F)c(Cl)c1,-8%,.,.,.,.,.

# Assay outcomes: PubChem, National Center for Advancing Translational Sciences (NCATS)
